Experimental findings from PubChem BioAssay AID2018 (Sanford-Burnham Center for Chemical Genomics, 2009) are described below.

Usually inhibition stands for the relative decrease from the control value, in per cent.

Hit rate of the full screen: of about 1,200 compounds, about 600 (50%) were called active. No stated cut-off is given here; in the data, active means inhibition above about 42%; inactive means the rest. The set was probably picked from earlier hits. Some of the results follow. Results with a measured potency or affinity are listed apart.

The target in this assay is SUMO-conjugating enzyme UBC9 (Homo sapiens) (UniProt P63279). Nature of the assay: SUMOylation inhibitor hit validation, confirmation, SUMOylation inhibitor project, biochemical, AlphaScreen (AID 2018). The conditions noted are these: AlphaScreen in vitro SUMOylation assay; at 35 µM; hits give high values. (In general: Bead proximity is the source of the signal in Alpha formats.)
SUMO-conjugating enzyme UBC9 (Homo sapiens), sequence (P63279 whole entry, looked up): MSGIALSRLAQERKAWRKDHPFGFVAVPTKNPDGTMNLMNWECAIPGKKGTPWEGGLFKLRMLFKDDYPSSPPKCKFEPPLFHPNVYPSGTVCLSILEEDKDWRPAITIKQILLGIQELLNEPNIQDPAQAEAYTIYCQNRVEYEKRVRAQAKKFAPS
Take `O=C(Cc1ccccc1)Nc1nnc(-c2ccco2)s1`: the inhibition was 11.3% (inactive).
As for `Cc1[nH][nH]c(=O)c1C(c1c(C)[nH][nH]c1=O)c1cn(Cc2ccc(F)cc2)c2ccccc12`, the inhibition was 50.9% (active).
Take `Oc1ccc(/C=N/Nc2cc(N3CCCC3)nc(N3CCCC3)n2)cc1O`: the inhibition is 102% (active).
On to `CCc1ccccc1NC(=O)Nc1cccn(Cc2ccccc2F)c1=O`, for which the inhibition is 2.6% (inactive).
For the compound `Cc1cc(=O)[nH]c(-n2[nH]c(C)cc2=O)n1`, the inhibition is 78.7% (active).
Consider `O=C(NN1C(=O)CSC1=S)C(=O)NN1C(=O)CSC1=S`, for which the inhibition is 102% (active).
Consider `O=C1CC(c2ccco2)CC(O)=C1C=Nc1cc(Cl)ccc1Cl` (stereo not drawn), for which the inhibition is 17.2% (inactive).
In the case of `C#CCOc1ccc(/C=C2/C(=O)N(c3cccc(C(=O)O)c3)N=C2C)cc1OC`, the inhibition was 55.9% (active).
With `Cc1ccc(N2CSC3=C(C#N)C(c4cccs4)CC(=O)N3C2)cc1` (stereo not drawn), the inhibition was 38.3% (inactive).
As for `COc1cc(OC)c(C2Nc3cccc4cccc(c34)N2)c(OC)c1`, the inhibition was 91.3% (active).
Regarding `COc1ccccc1/C=N/NC(=O)c1ccc(CN2C(=O)c3cccc4cccc2c34)cc1`, the inhibition is -17.1% (inactive).
As to `CNS(=O)(=O)c1ccc2nc(NC(=O)/C=C/c3ccco3)sc2c1`, the inhibition was 16.2% (inactive).
Consider `O=S(=O)(c1ccc2nc(-c3ccco3)c(-c3ccco3)nc2c1)N1CCOCC1`, for which the inhibition is 52% (active).
`O=C1C=C(N2CCOCC2)c2ccccc2C1=O`: the inhibition was 102% (active).
`CN(C(=O)CSc1nnc(NCc2ccccc2)s1)C1CCS(=O)(=O)C1` (stereo not drawn): the inhibition was 12.1% (inactive).
To `Fc1ccc(-c2nc3cnccn3c2NC2CCCC2)cc1` belongs -43.2% (inactive).
For the compound `CCOc1ccc(C(Nc2cccnc2)c2cc(Cl)c3cccnc3c2O)cc1` (stereo not drawn), the inhibition is -212% (inactive).
Take `Nc1c(N2CCOCC2)cc(Cl)c2nonc12`: the inhibition is -2.8% (inactive).
As to `COc1ccc2c(c1)C(C)=CC(C)(C)N2C(=O)Nc1ccccc1`, the inhibition was 38.7% (inactive).
For `Cc1ccc(O)c(CNc2cccc3cccnc23)c1`, the inhibition was 49.6% (active).
Take `O=c1nc2s/c(=C\c3ccco3)c(=O)n2nc1Cc1ccccc1`: the inhibition was 26.6% (inactive).
With `COc1ccc2c(c1)-c1nc(/N=C/c3cccc(OC)c3O)sc1CC2`, the inhibition was 28.4% (inactive).
To `CCOc1ccc(C2Nc3cccc4cccc(c34)N2)cc1OC` belongs 73.4% (active).
On to `S=c1[nH]nc(-c2ccco2)n1/N=C/C=C/c1ccco1`, for which the inhibition was 25.8% (inactive).
Regarding `Nc1ccc(Br)c2cccnc12`, the inhibition was 49% (active).
As for `Cc1cc2c(NC(=O)Nc3ccc(C(C)(C)C)cc3)cccc2nn1`, the inhibition is 15.3% (inactive).
Turning to `COc1ccccc1CCNC(=O)CSc1ccc(-c2ccco2)nn1`, the inhibition was 19% (inactive).
`CC(C)=CCC1=C(OCC(=O)O)C(=O)c2ccccc2C1=O`: the inhibition is 99.7% (active).
Regarding `CCOC(=O)C1=C(N)n2c(s/c(=C/c3ccco3)c2=O)=C(C(=O)OC)C1c1ccco1` (stereo not drawn), the inhibition was 34% (inactive).
`O=c1[nH]c(Nc2ccccc2)cc2ccccc12`: the inhibition was 102% (active).
Under `COc1ccc(C2C3=C(CCCC3=O)Nc3c(-c4ccccc4)c(C)nn32)cc1` (stereo not drawn) stands 4.2% (inactive); under `CCN(c1ccccc1)S(=O)(=O)c1ccc(Cl)c(NC(=O)COC(=O)c2cc(O)c3ccccc3c2O)c1`, 73% (active); under `Cc1ccc(Cn2nnnc2CN2CCC(NC(=O)C(C)(C)C)CC2)cc1`, -8.9% (inactive).
As for `Cc1ccc(/C=C2\SC(=S)N(c3cccnc3)C2=O)o1`, the inhibition was 33.6% (inactive).
Consider `CC(=O)c1ccc2cccc3c2c1N=CN3C`, for which the inhibition was 13.7% (inactive).
To `N#Cc1c(N)nc2c(c1-c1ccc3c(c1)OCO3)CCc1ccccc1-2` belongs -58.5% (inactive).
As for `O=C(CC1CS(=O)(=O)CC1CC(=O)Oc1ccccc1F)Oc1ccccc1F` (stereo not drawn), the inhibition is 102% (active).
For `COc1ccc(-c2cc(=O)[nH][nH]2)cc1`, the inhibition was 27.6% (inactive).
For `N#CCCN(Cc1cccnc1)C(=S)NC1CC2C=CC1C2` (stereo not drawn), the inhibition was -4.1% (inactive).
Under `Cc1[nH][nH]c(=O)c1C(c1c(C)[nH][nH]c1=O)c1cn(C)c2ccccc12` stands 102% (active).
On to `CCOc1cc(/C=C2\C(=O)N(c3ccc(C(N)=O)cc3)N=C2C)ccc1OC(=O)c1cccs1`, for which the inhibition is 81.1% (active).
`CCOc1cc2c(C#N)c(N3CCOCC3)nc(N)c2c(N)n1`: the inhibition is 44.2% (active).
Take `O=C(c1cccn2c(=O)c3cc4ccccc4cc3nc12)N1CCN(c2ccccc2)CC1`: the inhibition was 27.6% (inactive).
Regarding `COc1ccccc1C1Nc2cccc3cccc(c23)N1`, the inhibition was 77.6% (active).
As to `COc1ccc2c(c1)CC/C(=C\Nc1ccc3c(c1)OCO3)C2=O`, the inhibition was 97.5% (active).
Turning to `Oc1ccc(Br)cc1CNc1cccc2cccnc12`, the inhibition was 61.8% (active).
Under `O=C(Nc1ccccc1F)Nc1cc(S(=O)(=O)N2CCOCC2)ccc1N1CCCC1` stands 13.5% (inactive); under `Cn1c(-c2ccc(C=O)s2)nc2ccccc21`, 14.4% (inactive); under `Cc1cccn2c(=O)c3cc(C(=O)NC4CCCCCC4)sc3nc12`, 33.8% (inactive).
Turning to `CC1=NN(c2ccccc2)C(=O)/C1=C/c1ccc(Cl)cc1`, the inhibition is 58.2% (active).
To `CC(C)C(=O)Nc1cccc(C(=O)NCc2ccc3c(c2)OCO3)c1` belongs 13.6% (inactive).
As to `COCCCn1c(C(=O)N2CC(C)OC(C)C2)cc2c(=O)n3ccccc3nc21` (stereo not drawn), the inhibition was -18.6% (inactive).
Take `Cc1cccc2nc(-c3ccco3)c(Nc3ccc4c(c3)OCO4)n12`: the inhibition was 19.8% (inactive).
Under `COc1ccc(C2C(C(C)=O)=C(O)C(=O)N2C)c(OC)c1` (stereo not drawn) stands -14.2% (inactive); under `Cc1ccc(NC(=O)Nc2cccn(Cc3c(F)cccc3Cl)c2=O)cc1`, 14.6% (inactive); under `CC(C)Cn1c(N)c(C(=O)NCC2CCCO2)c2nc3ccccc3nc21` (stereo not drawn), 0% (inactive).
`CN(C)c1ccc(NC(=O)CSc2nnc(-c3ccco3)c(-c3ccco3)n2)cc1`: the inhibition was 46.4% (active).
As for `Cc1ccc(C)c(NC(=S)Nc2cccc3cnccc23)c1`, the inhibition was 16.2% (inactive).
Regarding `COc1ccc(CCNC(=O)c2ccc3nc(-c4ccco4)c(-c4ccco4)nc3c2)cc1OC`, the inhibition is 73.3% (active).
To `O=C(CSc1nnc(SCc2ccccc2)s1)N/N=C/C=C\c1ccco1` belongs 65% (active); to `CC(Nc1cccc2ccccc12)C(=O)N/N=C/c1ccccn1` (stereo not drawn), -4.4% (inactive).
Under `O=C(N/N=C/c1cc(Cl)cc([N+](=O)[O-])c1O)c1ccccc1NS(=O)(=O)c1cccs1` stands 101% (active); under `O=c1[nH]nc(CNc2ccc(O)cc2)c2ccccc12`, 9.6% (inactive).
Regarding `CCCCN(C)S(=O)(=O)c1cc(Br)cc2c1N(C(=O)C1CC1)CC2`, the inhibition was -3.7% (inactive).
To `CCOC(=O)C1CCCN(c2cc(NCCCO)c([N+](=O)[O-])c3nonc23)C1` (stereo not drawn) belongs -6.6% (inactive).
Turning to `CC(=O)Oc1ccc2cc(-c3nc4ccccc4n3C)c(=O)oc2c1`, the inhibition is -26.3% (inactive).
On to `CCOC(=O)N1CCc2c(sc3c2c(=O)n(Cc2ccccc2)c(=O)n3CC(=O)NCCOC)C1`, for which the inhibition was 15.2% (inactive).
Take `O=C(O)CSc1cc(C(=O)c2cc(F)ccc2O)cn2c(=O)c3c(-c4ccccc4)csc3nc12`: the inhibition was 95.3% (active).
In the case of `N#Cc1c(N2CCN(c3ccc(F)cc3)CC2)nc(N)c2c(N)nc3c(c12)CC(=O)N3C1CC1`, the inhibition is 37.6% (inactive).
Regarding `COc1ccc(S(=O)(=O)/N=C2/NC(=O)/C(=C\c3ccco3)S2)cc1`, the inhibition was 40.6% (inactive).
Turning to `Cn1c(=O)n(C)c2cc(S(=O)(=O)NCCO)ccc21`, the inhibition is 13.1% (inactive).
Under `O=[N+]([O-])c1cc(C=Nc2cccc3c(O)cccc23)ccc1Cl` stands 33.8% (inactive); under `Cc1cc(=O)n2[nH]c(N)c(N=Nc3ccccc3)c2n1`, 23.6% (inactive).
As to `CCOc1ccccc1Oc1c(C)oc2c(CN3CCN(C)CC3)c(O)ccc2c1=O`, the inhibition is -5.4% (inactive).
For the compound `CC(=O)Nc1ccc(-c2cn3cccnc3n2)cc1`, the inhibition was 5.9% (inactive).
For `O=C(O)c1cc2cccc(S(=O)(=O)N3CCOCC3)c2cc1O`, the inhibition is -21.6% (inactive).
Turning to `CN1CCc2cc3c(c4c2[C@H]1[C@H](O)c1ccccc1-4)OCO3`, the inhibition was 74% (active).
With `CC(=O)N1C(=S)NC(=O)/C1=C1/C(=O)N(CC(=O)Nc2cccc(C)c2)c2ccccc21`, the inhibition is 12.6% (inactive).
Take `CCc1ccc2c(c1)C(NC(C)=O)C(=O)N2CCN1CCOCC1` (stereo not drawn): the inhibition was 96.7% (active).
With `O=C(CNc1cccc2ccccc12)N/N=C/c1ccccn1`, the inhibition is -1.7% (inactive).
Under `O=C(Nc1ccccc1)c1ccccc1CCc1ccccc1` stands -9.6% (inactive).
As for `Cn1cc2ccc(N)cc2n1`, the inhibition was -18.5% (inactive).
For `Fc1cccc(Cl)c1C1Nc2cccc3cccc(c23)N1`, the inhibition is 53.9% (active).
For the compound `O=C(/C=C/c1ccco1)Nc1cccc2cccnc12`, the inhibition was 6.6% (inactive).
Under `COCCNC(=S)Nc1ccc2nsnc2c1` stands 6.6% (inactive).
On to `Oc1oc(-c2ccccc2)nc1C=Nc1cccc2ccccc12`, for which the inhibition is -77.5% (inactive).
To `CCCNC(=O)c1ccc2c(=O)c(O)c(-c3ccsc3)[nH]c2c1` belongs 16.3% (inactive).
On to `O=C(N/N=C/c1ccc(O)c2ncccc12)c1cccc(Br)c1`, for which the inhibition was 65.3% (active).
As to `CC1CCCCC1NC(=O)c1cc2c(=O)n3ccccc3nc2n1C` (stereo not drawn), the inhibition was -8.7% (inactive).
Consider `O=C1CC(c2ccco2)CC(O)=C1C=NCC1NCCc2ccccc21` (stereo not drawn), for which the inhibition is 18.6% (inactive).
Consider `Cc1ccc(NC(=S)Nc2cccc3ccccc23)cc1`, for which the inhibition was 19.1% (inactive).
Under `O=C(O)CCCCCNc1ccc2nsnc2c1[N+](=O)[O-]` stands -10.2% (inactive); under `O=C(N/N=C/c1ccccc1)c1ccc(CN2C(=O)c3cccc4cccc2c34)cc1`, 51.5% (active).
